Sampled rows, rich in hits. Any-hit rate of the full collection: about 1.1%.
TrxR1 inh: rat TrxR1 inhibition | O89049 | recombinant rTrxR1, NADPH fluorescence consumption, selenite substrate | Potency, µM (titrated, usually from 114 µM), without a hit: at the highest dose activity change, negative = inhibition, actives largely listed as inhibitors | 390,000 compounds, 1% hits | AID 588453; further: nearly all actives have a fitted effect of over 65% in size
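Rat TrxR1 (90 nM in the dispensed reagent) was pre-reduced with 400 uM NADPH for 5 min at room temperature, then incubated with compound for 15 min. After 400 uM selenite was added, NADPH fluorescence (Ex 340/Em 450 nm) was followed for 8 min.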
TrxR1 substrate: is turned over as a substrate by rat TrxR1. 390,000 compounds, 0.01% hits. purified TrxR1 substrate turnover, NADPH consumption readout. Potency, µM (highest dose often 114 µM), for inactives: at the top dose activity change, negative = substrate turnover. O89049; further: nearly all actives have a fitted effect of over 50% in size
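Rat TrxR1, dispensed at 90 nM, was prereduced with 400 uM NADPH (final) for 5 min at ~22 deg C, then incubated with compound 15 min before 400 uM selenite. A first-read NADPH fluorescence drop versus no-compound background flagged substrates.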
Eya2 inh: inhibitors of human Eya2 phosphatase activity; O00167; recombinant Eya2, OMFP fluorescence dephosphorylation (OMFP is methylfluorescein phosphate); Potency, µM (doses to about 76.9 µM), for inactives: at the top dose activity, negative = inhibition, usual class: inhibitors; 330,000 compounds, 0.006% hits; AID 488837
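Eya2 (0.2 uM) preincubated 10 min at ambient with compound, then OMFP substrate added at 50 uM; 10 min reaction in 50 mM HEPES pH 7.5, 50 mM NaCl, 5 uM MgCl2, 0.05% BSA, 1 mM DTT. Fluorescence read at Ex 485/Em 525 nm.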
IDH1 R132H inh: blocks human mutant IDH1 R132H enzyme. 390,000 compounds, 0.093% hits. AID 602179. IDH1-R132H enzyme, NADPH consumption, diaphorase/resazurin fluorescence. Potency, µM (doses to about 76.6 µM), for the others: at the highest dose activity change, negative = inhibition, usual class: inhibitors. O75874; further: nearly all actives have a fitted effect of over 65% in size
Target sequence (O75874 whole entry R132H, stated change not applied): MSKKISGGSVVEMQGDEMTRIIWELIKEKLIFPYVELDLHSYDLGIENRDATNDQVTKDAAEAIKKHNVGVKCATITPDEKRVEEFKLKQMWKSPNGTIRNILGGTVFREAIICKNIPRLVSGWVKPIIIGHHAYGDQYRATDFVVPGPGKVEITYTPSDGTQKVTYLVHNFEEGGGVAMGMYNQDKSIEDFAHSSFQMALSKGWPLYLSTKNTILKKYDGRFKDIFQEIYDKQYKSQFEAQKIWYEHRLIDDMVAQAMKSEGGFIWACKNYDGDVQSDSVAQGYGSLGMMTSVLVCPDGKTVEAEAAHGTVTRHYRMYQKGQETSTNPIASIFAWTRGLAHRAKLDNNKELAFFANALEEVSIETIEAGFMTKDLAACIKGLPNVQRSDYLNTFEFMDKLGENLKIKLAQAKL
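IDH1-R132H (0.5 ug/mL) preincubated 30 min with compound, then NADPH (0.016 mM) and alpha-KG (2 mM) added; 80 min at RT, pH 7.5. Remaining NADPH coupled via diaphorase/resazurin to fluorescence (540/590 nm); concentration-response curves normalized to no-enzyme control.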
RGS4 inhibitor: blocks human RGS4-accelerated GTP hydrolysis. Transcreener GDP fluorescence polarization, RGS4-accelerated GTP hydrolysis. Potency, µM (series often up to 114 µM), without a hit: at the top dose activity change, negative = inhibition, most hits filed as inhibitors. 390,000 compounds, 0.039% hits. AID 504845; further: nearly all actives have a fitted effect of over 75% in size
Target sequence (P49798 whole entry, looked up): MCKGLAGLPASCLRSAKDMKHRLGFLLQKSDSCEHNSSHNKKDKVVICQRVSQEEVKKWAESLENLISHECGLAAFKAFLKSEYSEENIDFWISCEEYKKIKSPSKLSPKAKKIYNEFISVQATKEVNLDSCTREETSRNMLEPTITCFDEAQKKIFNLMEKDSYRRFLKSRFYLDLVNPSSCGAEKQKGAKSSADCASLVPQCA
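MLSMR compounds (23 nl, pin-transferred) preincubated 10 min at room temperature with a 500nM (2x) first reagent, then RGS4 at 900nM (2x) plus Transcreener GDP mix added; fluorescence polarization (620/688 nm) read before and after 90 min at 30 °C.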
An asterisk follows results filed as active; ? = inconclusive; . = not tested or not shown; [ ] = remark or other dose. The call rests on the fitted dose curve; in most records, active means well fitted curve in the direction sought with a large enough effect; inconclusive means small, poorly fitted or top-dose-only effect, or another doubt; inactive means no such curve, though single readings can be large; an effect the other way counts as inactive or inconclusive. On the % scale 0 is the no-effect control and ±100 the full control effect; potency means the concentration at half of the fitted maximal effect.

SMILES	TrxR1 inh	TrxR1 substrate	Eya2 inh	IDH1 R132H inh	RGS4 inhibitor
C=CCN1C(=O)N/C(=C/c2ccc(C)o2)C1=O	50µM*	-9%	1%	-1%	?
COc1ccc(N2CSC3=C(C#N)C(c4cc(OC)ccc4OC)CC(=O)N3C2)c(OC)c1 (stereo unspecified)	14µM*	0%[57.1 µM]	7%	16%	?
C/C=C/C=C/C(=O)N1CC2(CC(c3cccc(NC(=O)CCCCC)c3)=NO2)C[C@H]1C(N)=O (stereo partly specified)	28µM*	0%	-10%	1%	?
COC(=O)N/N=C(C)\C=C\c1ccco1	40µM*	-12%	6%	-1%	-27%
Cc1ccc(NC(=S)Nc2c(C)n(C)n(-c3ccccc3)c2=O)cc1Cl	-35%	-5%	-4%	4%	-5%
O=C(O)c1cccc(Cn2c(Cl)c(/C=N/NC(=O)c3ccccc3)sc2=O)c1	-40%	-13%	-1%	1%	-34%
COc1ccc(C(=O)N2CCCC(C(=O)N3CCN(c4ccccc4)CC3)C2)cc1 (stereo unspecified)	-17%[57.1 µM]	-27%[57.1 µM]	17%	3%	-11%
C/C=C1\COC(C(=O)NCc2ccccc2)(C(F)(F)F)C=C1C=C(C)C (stereo unspecified)	3.2µM*	0%	.	12%	-13%
CCOc1ccc(C(=O)N2CCN(c3ccccc3)CC2)cc1	15%[57.1 µM]	7%[57.1 µM]	2%	10%	-9%
OC(CN1C2=NCCN2c2ccccc21)c1ccccc1 (stereo unspecified)	2%	2%	-15%	1%	11%
O=C(NCCO)c1ccc(Cl)c(Cl)c1	-3%	-5%	0%	5%	-19%
CCCOc1ccc(C2C(C(=O)c3ccc(C)o3)=C(O)C(=O)N2Cc2ccco2)cc1 (stereo unspecified)	?	-2%	-15%	?	?
COC(=O)c1ccc(N2C(=O)CC(N3CCN(C(=O)c4ccco4)CC3)C2=O)cc1 (stereo unspecified)	5%	4%	12%	6%	22%
OC(CCN1CCC2(CC1)OCCO2)C(F)(F)F (stereo unspecified)	8%[57.1 µM]	-6%	0%	9%	4%
CCOc1ccccc1N(C(=O)c1snc(C(N)=O)c1N)C(CC)C(=O)NC1CCCC1 (stereo unspecified)	15%	9%	-6%	26%	-18%
COC(=O)N1C(=O)[C@@](c2ccccc2)(C2CCCC2)N1C(=O)OC	8.9µM*	-6%	1%	0%	-5%
COc1ccccc1CN1CCNC(=O)C1CC(=O)NC1CCCCCC1 (stereo unspecified)	?	2%	-13%	-1%	11%
COc1ccc(C(NC(=O)/C=C/c2ccco2)c2ccc(OC)c(OC)c2)cc1 (stereo unspecified)	50µM*	-8%	-1%	-6%	0%
COc1ccc(C2(CNC(=O)/C=C/c3ccco3)CCCC2)cc1OC	3.5µM*	5%	9%	10%	?
CC(=O)OCC1=C(C(=O)O)N2C(=O)[C@@H](NC(=O)Cc3ccccc3)[C@H]2SC1	?	5%[57.1 µM]	.	7%	9%
O=C(NC(=S)Nc1ccc(F)cc1)c1ccc2c(c1)OCCO2	?	-2%	-16%	-3%	5%[11.4 µM]
C#CC(=O)N(c1cccc(OC)c1)C(C(=O)NC1CCCC1)c1cccs1 (stereo unspecified)	?	11%	-6%	-12%	-4%
O=C(CN1CCN(S(=O)(=O)c2ccc(Cl)cc2)CC1)c1ccc(O)c(O)c1	25µM*	-9%	8%	0%	6%
Cc1ccc(-c2nc3c(c(SCC(=O)N(C)c4ccccc4)n2)Cc2c(CO)cnc(C)c2O3)cc1	?	-6%	.	?	-35%
COc1ccc2c(=O)cc(C(F)(F)C(F)(F)F)oc2c1	16%	9%	-8%	-1%	-1%
SMILES	TrxR1 inh	TrxR1 substrate	Eya2 inh	IDH1 R132H inh	RGS4 inhibitor
O=Cc1ccc(Sc2nnc(-c3ccccc3)o2)c([N+](=O)[O-])c1	5µM*	10%	0%	-3%	?
COc1ccc(Oc2nnc(-c3ccc(C)cc3)c3ccccc23)cc1	31%	8%	13%	-2%	15%
O=C(CSc1ccc2nnc(-c3ccccn3)n2n1)NCc1ccco1	45µM*	14%	0%	1%	-31%
O=C(CCN1CCC(c2ccccc2)C1)c1cccs1 (stereo unspecified)	?	7%[11.4 µM]	-10%	1%	-35%
CCOC(=O)Cc1csc(NC(=O)NC2(C(F)(F)F)Oc3ccc(Cl)cc3O2)n1 (stereo unspecified)	8.9µM*	8%[57.1 µM]	15%	0%	-30%
O=C(O)c1cc(O)c2c(c1)[C@H]([C@H]1c3cc(C(=O)O)cc(O)c3C(=O)c3c(O[C@@H]4O[C@H](CO)[C@@H](O)[C@H](O)[C@H]4O)cccc31)c1cccc(OC3O[C@H](CO)[C@@H](O)[C@H](O)[C@H]3O)c1C2=O (stereo partly specified)	79µM*	-15%	-25%	-14%	-55%
C[C@H](CO)N1C[C@H](C)[C@H](CN(C)C(=O)c2ccccc2)Oc2cc(Br)ccc2S1(=O)=O	.	.	.	-6%	.
C/C=C/C=C\C(=O)Nc1cccc(C2=NOC3(C2)C[C@@H](C(N)=O)N(C(=O)/C(C)=C/C)C3)c1 (stereo partly specified)	11µM*	2%[57.1 µM]	-1%	1%	?
CCOc1ccc(N2C(=O)CC(Sc3nc4ccc(OCC)cc4s3)C2=O)cc1 (stereo unspecified)	-9%	-7%	.	7%	?
COc1ccc(C2C(O)C(c3c[nH]c4ccccc34)=NN2C(=O)CCl)cc1 (stereo unspecified)	13µM*	-4%	-7%	-1%	2%
O=C1c2ccccc2NC(c2ccco2)N1O (stereo unspecified)	40µM*	-1%	7%	2%	-1%
COc1ccccc1C1=NC(c2ccccc2)CN1c1ccccc1 (stereo unspecified)	22µM*	68%	-11%	16%	-18%[56.9 µM]
Cc1ccccc1NC(=O)C(=Cc1ccc(C(=O)O)cc1)C(=O)Nc1ccccc1C	-25%	-9%[57.1 µM]	-26%	15%	?
C#CCOCCOCCOCCNc1nc(N2CCN(C(=O)[C@H](CCCCN)n3cc(C(N)[C@H](C)CC)nn3)CC2)nc(N2CCN(C(=O)[C@H](CCC(=O)O)n3cc(C(N)[C@H](C)CC)nn3)CC2)n1 (stereo partly specified)	56µM*	2%	14%	-5%	-14%
N#C/C(=C/c1cccc([N+](=O)[O-])c1)C(=O)Nc1ccccc1O	-24%	-6%	-5%	-9%	-33%
O=[N+]([O-])C(/C=C(\Cl)[N+](=O)[O-])=C(N1CCCCC1)N1CCCCC1	20µM*	-19%	-2%	-8%	5%
CC(=O)Nc1ccc(NC2=C(Cl)C(=O)c3ccccc3C2=O)cc1	0.56µM*	0%[57.1 µM]	8%	-2%	-12%
Cc1sc2nc(C)n(/N=C/N(C)C)c(=O)c2c1C	7%	-2%	-14%	14%	-6%
COc1ccc(C(C(=O)NC2CCCCC2)N(C(=O)c2snc(C(N)=O)c2N)c2ccc(OC)cc2OC)cc1 (stereo unspecified)	35%	26%	-7%	-27%	4%
CN1C(=O)CC(P(=O)(c2ccccc2)c2ccccc2)N(C)C1=O (stereo unspecified)	-4%	-7%	3%	-1%	17%
COc1ccc(C(=O)NCC23C=CC(O2)C2C(=O)N(Cc4ccccc4)C(=O)C23)cc1 (stereo unspecified)	25µM*	-1%	-3%[15.4 µM]	3%	?
COc1ccc(/C=C2\N=C(C)OC2=O)cc1OC	40µM*	-15%	-4%	-12%	-27%
O=C1C=CC(=O)N1CCCCCCN1C(=O)C=CC1=O	0.71µM*	6%	-16%	4%	-140%
CN(Cc1cccc(C(F)(F)F)c1)C(=O)C1CCC(=O)N(CC2CCCCC2)C1 (stereo unspecified)	7%	-3%	0%	-2%	-19%
CCN1CCN(Cc2c(O)ccc3c(C)cc(=O)oc23)CC1	?	896%	2%	2%	-5%
